Screening data (PubChem BioAssay)
GSH fluor – compound fluorescence on glutathione beads, profiling panel, artefact control, biophysical, 488/530 nm, flow cytometry; GSH beads flow cytometry, compound fluorescence 488/530 nm; active compounds read high; fluorescence (KMESF) at 10 µM; 190,000 tested, 0.25% active; in the data active means fluorescence above about 89;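 further: glutathione beads carrying GST-tagged Bcl family fusion proteins plus one bare bead set; values are compound well signal with DMSO vehicle wells as background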
RGS16-Gao – modulators of RGS16 binding to Galphao, primary screen, biochemical, human proteins, multiplexed bead flow cytometry; Regulator of G-protein signaling 16 (Homo sapiens) + Guanine nucleotide-binding protein …; bead-based flow cytometry RGS16-Galphao binding, fluorescence; actives lie on both sides; binding response (% of control), % at 10 µM; 220,000 tested, 0.38% active;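 further: Galphao activated by GDP with aluminum fluoride before binding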
Avidin fluor – green autofluorescence of compounds with avidin beads – biophysical, 488/530 nm, flow cytometry, artefact control, profiling panel. fluorescence (KMESF) at 10 µM. compound fluorescence 488/530 nm; active compounds read high. 220,000 tested, 0.38% active; in the data active means fluorescence above about 47
RGS7-Gao reg – RGS7-Galphao binding modulators, primary screen, biochemical, multiplexed bead flow cytometry. Guanine nucleotide-binding protein G(o) subunit alpha (Homo sapiens), P09471. actives lie on both sides. binding response (% of control), % at 10 µM. 220,000 tested, 0.35% active. AID 1439, 2008; in the data active means binding response below about 49% or above about 150%; inconclusive means no clear call, values can overlap the other calls; inactive means in between;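 further: fluorescent Galphao held in activated GDP-AlF4 state binding bead-coupled RGS7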
Target sequence (P09471 whole entry, looked up): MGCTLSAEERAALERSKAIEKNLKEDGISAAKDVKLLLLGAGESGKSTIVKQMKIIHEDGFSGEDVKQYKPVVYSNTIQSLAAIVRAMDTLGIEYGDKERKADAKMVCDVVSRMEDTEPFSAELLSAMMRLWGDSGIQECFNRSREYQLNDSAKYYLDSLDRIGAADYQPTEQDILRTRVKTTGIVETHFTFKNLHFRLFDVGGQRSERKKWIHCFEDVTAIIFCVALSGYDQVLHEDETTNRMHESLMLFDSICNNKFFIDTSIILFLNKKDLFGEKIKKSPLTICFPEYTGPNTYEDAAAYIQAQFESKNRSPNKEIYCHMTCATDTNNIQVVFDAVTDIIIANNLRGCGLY
RGS8-Gao – RGS8-Galphao binding modulators, primary screen, biochemical, multiplexed bead flow cytometry | response (percent of control binding), % at 10 µM | 220,000 tested, 0.34% active | actives lie on both sides | AID 1423, 2008; in the data active means response below about 60% or above about 140%; inactive means in between;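 further: Galphao activated as the GDP aluminium fluoride complex binding bead-coupled RGS8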
RGS4-Gao reg – modulators of RGS4 binding to Galphao, primary screen, biochemical, multiplexed bead flow cytometry; Guanine nucleotide-binding protein G(o) subunit alpha (Homo sapiens), P09471; actives lie on both sides; binding response (% of control), % at 10 µM; 220,000 tested, 0.33% active; in the data active means binding response below about 49% or above about 150%; inactive means in between;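 further: fluorescent Galphao activated with aluminum fluoride binding bead-coupled RGS4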
RGS-Gao – modulators of RGS–Galpha-o binding, primary screen, biochemical, multiplexed beads, flow cytometry, RGS4/7/8/16/19; shares compounds with RGS16-Gao; 1,600 tested, 99% active; RGS4–Galpha-o binding response, % at 10 µM; multiplexed bead flow cytometry;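 further: fluorescently labeled Galpha-o bound to GDP with aluminium fluoride binding biotinylated RGS beads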
Target sequence (P09471 whole entry, looked up): as above
Target sequence (P49798 whole entry, looked up): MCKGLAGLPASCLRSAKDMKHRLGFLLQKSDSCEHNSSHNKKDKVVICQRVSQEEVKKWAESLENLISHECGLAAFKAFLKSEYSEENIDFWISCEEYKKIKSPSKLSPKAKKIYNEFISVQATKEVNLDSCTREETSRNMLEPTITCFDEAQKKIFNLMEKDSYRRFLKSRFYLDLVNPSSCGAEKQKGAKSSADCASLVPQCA
Biotin-avidin – disruption of biotin probe capture by avidin, counter-screen for RGS protein interaction modulators, biochemical, flow cytometry, bead-based; shares compounds with RGS16-Gao; streptavidin beads, fluorescein-biotin binding; 1,700 tested, under 10 active; inhibition, % at 10 µM;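 active means inhibition above 50%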;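 further: median green fluorescence of gated singlet beads compared with DMSO control wells; 0% = DMSO wells and 100% = complete loss of bead fluorescence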
RGS8-Gao single – RGS8-Galphao binding modulators, confirmation, biochemical, multiplexed bead flow cytometry, single concentration | binding response (% of control), % at 10 µM | shares compounds with RGS16-Gao | bead-based flow cytometry RGS8-Galphao binding, fluorescence; actives lie on both sides | 1,700 tested, 3% active | AID 1836, 2009; in the data active means binding response below about 72% or above about 130%; inactive means in between;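 further: Galphao activated as GDP AlF4 complex before binding bead RGS8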
RGS7-Gao single – RGS7-Galphao binding modulators, confirmation, biochemical, multiplexed bead flow cytometry, single concentration; shares compounds with RGS16-Gao; bead-based flow cytometry RGS7-Galphao binding; actives lie on both sides; response (percent of control binding), % at 10 µM; 1,700 tested, 7.8% active; AID 1837, 2009; in the data active means response below about 75% or above about 130%; inactive means in between;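 further: fluorescent Galphao activated with GDP and aluminum fluoride binding bead-coupled RGS7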
RGS16-Gao conf – modulators of RGS16-Galphao protein binding, confirmation, biochemical, single concentration, multiplexed bead flow cytometry. bead-based flow cytometry; actives lie on both sides. response (% of control binding), % at 10 µM. shares compounds with RGS16-Gao. 1,700 tested, 4% active. AID 1838, 2009; in the data active means response below about 74% or above about 130%; inactive means in between;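 further: Galphao activated as the GDP aluminium fluoride complex binding bead-coupled RGS16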
RGS4-Gao single – modulators of RGS4-Galphao protein binding, confirmation, biochemical, single concentration, multiplexed bead flow cytometry; 1,700 tested, 4% active; actives lie on both sides; binding response (% of control), % at 10 µM; shares compounds with RGS16-Gao; in the data active means binding response below about 74% or above about 130%; inactive means in between
RGS19-Gao single – regulators of RGS19-Galphao binding, confirmation, biochemical, single point, multiplexed bead flow cytometry. shares compounds with RGS16-Gao. 1,700 tested, 5% active. response (percent of control binding), % at 10 µM. bead-based flow cytometry RGS19-Galphao binding; actives lie on both sides. AID 1841, 2009; in the data active means response below about 50% or above about 160%; inactive means in between;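 further: 100% = no compound control and 0% = blank background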
Active calls of the source: *; ? = inconclusive; . = no result given; + = active, no number; [ ] = remark or other dose. The list is not random: actives were taken first. Their share in the collection is about 1.2%. Unless noted, how the calls were made is not given here.

SMILES	GSH fluor	RGS16-Gao	Avidin fluor	RGS7-Gao reg	RGS8-Gao	RGS4-Gao reg	RGS-Gao	Biotin-avidin	RGS8-Gao single	RGS7-Gao single	RGS16-Gao conf	RGS4-Gao single	RGS19-Gao single
O=C(Nc1cccc(S(=O)(=O)N2CCOCC2)c1)C1CCCN(C(=O)c2ccc(Cl)cc2)C1 (stereo unspecified)	.	99	11	?	101	101	.	.	.	.	.	.	.
CN(C)CCNC(=O)c1ccc2c(c1)N(Cc1ccc(F)cc1)CCS2	23	7	0	62	60*	44*	.	1	101	96	98	101	86
CCC(C)NC(=O)C1c2ccccc2C(=O)N1Cc1ccc(OC)cc1OC (stereo unspecified)	38	424	6	127	147*[activator]	138	138*	1	102	99	90	97	62
CSc1nc(N)nc(N(C)C)n1	.	106	4	?	102	106	.	.	.	.	.	.	.
Clc1ccc(-n2nnc(-c3cccnc3)n2)cc1Cl	17	46	2	43*	53*	47*	.	2	104	96	103	97	97
O=C(Nc1ccc(NC(=O)C2CCCCC2)nc1)c1cccs1	11	107	22	97	104	99	.	.	.	.	.	.	.
CCSc1nnc(Nc2ccccc2)s1	11	21*	7	25*	42*	15*	.	-1	101	92	101	96	99
CCOC(=O)/C=C1\SCC(=O)N1CC(=O)Nc1ccc2c(c1)CCC2	26	103	11	99	103	104	.	.	.	.	.	.	.
COc1ccccc1-c1noc(-c2cc(OC)c(OC)c(OC)c2)n1	21	112	26	103	105	106	.	.	.	.	.	.	.
O=C(O)CCCC(=O)Nc1cccc2cccnc12	20	71	89*	151*[activator]	88	107	107*	1	96	95	99	98	93
O=c1[nH]c2ccccc2nc1/C=C/c1ccc(Cl)cc1	10	.	.	.	.	.	.	0	101	99	101	102	102
Cc1sc2ncn(CC(=O)NCCCC(=O)N3CCN(c4ccccn4)CC3)c(=O)c2c1C	14	99	10	100	98	96	.	.	.	.	.	.	.
CC(C)CNC(=O)c1ccc(COc2ccc(Cl)cc2Cl)o1	21	45	2	49*	60*	52	52*	-2	100	96	99	98	108
CC1Oc2ccccc2N(CC(=O)NCc2ccccc2)C1=O (stereo unspecified)	24	104	11	104	103	100	.	.	.	.	.	.	.
Cc1cc(C)cc(NC(=O)c2ccc(CNc3c(N4CCCC4)c(=O)c3=O)cc2)c1	.	102	7	?	104	106	.	.	.	.	.	.	.
C/C(=N/NC(=O)CNc1ccc(C)cc1)c1ccc(Cl)cc1	18	.	.	.	.	.	.	3	102	106	100	100	107
CCNC(=O)c1c(NC(=O)C2COc3ccccc3O2)sc2c1CCCC2 (stereo unspecified)	22	-528	3	155*[activator]	185*[activator]	170*[activator]	.	0	105	110	104	105	95
COc1cccc(CC2(CO)CCCN(C(=O)c3cc[n+]([O-])cc3)C2)c1 (stereo unspecified)	10	99	5	106	99	97	.	.	.	.	.	.	.
Cc1cc(NC(=O)CSc2nnc3c4c(C)c(C)sc4ncn23)no1	29	103	111*	188*[activator]	100	114	114*	0	105	103	104	102	95
CN1CCN(C(c2cccc(C(F)(F)F)c2)c2nnnn2Cc2ccccc2)CC1 (stereo unspecified)	44	348	5	120	144*[activator]	126	126*	1	100	100	102	101	105
NC(N)=NC(N)=Nc1ccc2ccccc2c1	12	100	6	99	95	101	.	.	.	.	.	.	.
COCCN1Cc2cccc(C(=O)NCc3ccccn3)c2C1=O	14	120	13	111	109	106	.	.	.	.	.	.	.
O=C1C2C3c4ccccc4C(c4ccccc43)C2C(=O)N1c1cccnc1 (stereo unspecified)	11	24*	7	86	73	88	88*	0	100	102	102	102	97
O=C(CCNC(=O)c1ccco1)NCc1ccccc1	43	.	.	.	.	.	.	0	103	106	106	106	98
O=C(c1cnccn1)N(Cc1ccco1)C1(C(=O)NC2CCCCC2)CCCCC1	8	-54*	8	89	80	79	79*	2	102	106	102	105	106
C/C(=N\NC(=O)Cc1cccn1C)c1ccc2ccccc2c1	9	53	1	36*	36*	68	68*	1	102	101	103	103	126
CC(C)c1nnc(NC(=O)Cn2nc(-c3ccc4c(c3)OCCO4)ccc2=O)s1	22	116	13	101	102	102	.	.	.	.	.	.	.
